Compound activity: PubChem, National Center for Advancing Translational Sciences (NCATS)
Hits are enriched below; roughly 7.4% of the tested compounds scored in any of these assays.
FLuc counter = qHTS profiling assay for firefly luciferase inhibitor/activator using purifed enzyme and Km concentrations of substrates (counterscreen for miR-21 project); Luciferin 4-monooxygenase (Photinus pyralis), P08659; AID 588342, 2011; hit rate 6.9% among 360,000; Potency, µM (highest dose often 57.5 µM), most hits filed as inhibitors; purified FLuc, Km substrates, luminescence inhibition; also: nearly all actives have a fitted effect of over 55% in size
Target sequence (P08659 whole entry, looked up): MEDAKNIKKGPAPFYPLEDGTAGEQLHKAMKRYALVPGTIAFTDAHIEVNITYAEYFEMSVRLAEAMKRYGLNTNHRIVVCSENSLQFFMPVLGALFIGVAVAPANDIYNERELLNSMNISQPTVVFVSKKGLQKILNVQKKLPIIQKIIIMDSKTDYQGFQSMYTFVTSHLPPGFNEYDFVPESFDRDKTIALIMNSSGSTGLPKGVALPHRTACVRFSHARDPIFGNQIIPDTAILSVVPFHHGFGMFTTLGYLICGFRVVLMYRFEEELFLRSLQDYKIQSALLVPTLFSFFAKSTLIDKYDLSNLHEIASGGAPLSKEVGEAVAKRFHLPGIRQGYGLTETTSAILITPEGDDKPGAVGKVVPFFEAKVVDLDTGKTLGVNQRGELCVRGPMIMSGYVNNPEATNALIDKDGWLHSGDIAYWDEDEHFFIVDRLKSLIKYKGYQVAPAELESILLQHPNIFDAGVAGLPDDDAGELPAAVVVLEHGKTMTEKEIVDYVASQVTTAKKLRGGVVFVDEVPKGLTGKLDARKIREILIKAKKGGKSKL
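Purified P. pyralis luciferase, 10 nM final, with Km-level 10 uM D-luciferin and 10 uM ATP in 50 mM Tris acetate pH 7.5, 10 mM Mg acetate, 0.01% Tween-20, 0.05% BSA; 6-point qHTS titration about 60 µM downward; luminescence read.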
KinaseGlo FLuc = Counterscreen for Luciferase (Kinase-Glo TM) Inhibition; hit rate 0.28% among 200,000; AID 1379, 2008; Potency, µM (highest dose often 38.3 µM), hits mostly inhibitors; Kinase-Glo luciferase, ATP luminescence, 8 min; Luciferin 4-monooxygenase (Photuris pensylvanica), Q27757; also: nearly all actives have a fitted effect of over 60% in size
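Compounds were added to a substrate mix at pH 7.2 (50 mM imidazole, 10 uM ATP, within the enzyme's linear range), followed by Kinase-Glo detection reagent; luminescence was measured after 8 minutes at ambient temperature.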
NPC1 promoter act = qHTS Assay for NPC1 Promoter Activators | Huh7 NPC1 promoter luciferase reporter, 24 h | Potency, µM (doses to about 9.22 µM), usual class: activators | hit rate 2.4% among 320,000 | AID 485313, 2010; also: nearly all actives have a fitted effect of over 60% in size
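In 1536-well qHTS, Huh7 cells harboring an NPC1 promoter–luciferase construct received compound for 24 h; activation was quantified by luminescence following luciferase reagent addition.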
SMN2 splice up = qHTS Assay for Enhancers of SMN2 Splice Variant Expression | AID 1458, 2008 | hit rate 2.8% among 210,000 | HEK293 SMN2-luciferase splicing reporter, luminescence, 30-36 h | Potency, µM (titrated, usually from 46.1 µM), actives largely listed as activators; also: nearly all actives have a fitted effect of over 55% in size
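qHTS luciferase splicing reporter: luminescence rises when SMN2 exon 7 is included in transfected HEK293 cells. Compound exposure lasted 30-36 h at 37C, with 4.5 mM final sodium butyrate as control, followed by a ONE-Glo read.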
Rab9 promoter act = qHTS Assay for Rab9 Promoter Activators. Huh7 Rab9 promoter-luciferase reporter, luminescence, 24 h. Potency, µM (series often up to 9.22 µM), hits mostly activators. hit rate 2.8% among 320,000; also: nearly all actives have a fitted effect of over 60% in size
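Quantitative HTS format; Huh7 Rab9-luciferase reporter cells (1500/well) receive compound 2 h post-plating, incubate 24 h at 37 °C, then get luciferase reagent for 10 min before luminescence reading.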
ELG1 genotoxic = qHTS screen for small molecules that induce genotoxicity in human embryonic kidney (HEK293T) cells expressing luciferase-tagged ELG1; HEK293T ELG1-luciferase reporter, luminescence, 16 h; Potency, µM (highest dose often 46 µM), most hits filed as activators; hit rate 1.3% among 330,000; AID 504466, 2011; also: nearly all actives have a fitted effect of over 60% in size
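HEK293T cells expressing luciferase-tagged ELG1 were treated with compound or DMSO for 16 hr at 37°C. Luciferase activity was then read after 30 min with ONE-Glo at room temperature; rising signal flags genetic stress.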
Numbers stand for hits; n = inactive; u = inconclusive; x = no result given; [ ] = another dose, or the depositor's remark. Calls follow the shape of the dose curve; as a rule, active = well fitted curve in the direction sought with a large enough effect; inconclusive = small, poorly fitted or top-dose-only effect, or another doubt; inactive = no such curve, though single readings can be large; an effect the other way counts as inactive or inconclusive.

SMILES	FLuc counter	KinaseGlo FLuc	NPC1 promoter act	SMN2 splice up	Rab9 promoter act	ELG1 genotoxic
Cc1cc(C)n(Cc2ccc(NC(=O)c3nn(C)cc3[N+](=O)[O-])cc2)n1	n	n	n	n	n	n
COc1ccc(NC(=O)COC(=O)CCNC(=O)c2ccco2)cc1Cl	x	x	x	x	x	n
COc1ccccc1-c1nnc(SCC(=O)N2CCCCC2)o1	n	x	n	x	n	n
CC(=O)Nc1cccc(NC(=O)c2cc3ccccc3o2)c1	3.4µM	n	3.5µM	11µM	u	5.8µM
C/C=C\C=C/C(=O)Nc1cccc(C2=NOC3(C2)C[C@@H](C(N)=O)N(C(=O)/C=C/C=C\C)C3)c1 (some centres not stated)	19µM	x	n	x	n	n
N=c1sccn1CC(=O)Nc1ccc([N+](=O)[O-])cc1Cl	n	x	n	x	n	n
O=C(COc1ccc2c(c1)OCO2)Nc1nccs1	1.7µM	x	0.4µM	x	0.45µM	2.3µM
COc1cccc(NC(=O)Nc2ccc(Br)cn2)c1	u	x	u	x	3.16µM	u
Cc1cc(/C=N/NC(=O)COc2cccc3cccnc23)c(C)n1-c1ccc(O)cc1	3.38µM	n	n	u	n	n
O=C(CCCC(=O)c1ccc(O)cc1)c1ccc(O)cc1	2.4µM	x	3.5µM	x	u	4.6µM
O=C(NCCc1cccnc1)c1cc(COc2ccc(F)cc2F)on1	n	x	n	x	n	n
O=C(O)COc1ccc(/C=N/NC(=O)COc2nsnc2N2CCOCC2)cc1	n	n	n	x	n	n
c1cncc(CSc2ccc(-c3ccc4c(c3)OCO4)nn2)c1	17µM	n	3.2µM	n	2.8µM	n
Cc1cccc(-c2noc(CCCC(=O)NCC3CCCO3)n2)c1 (configuration not stated)	n	x	n	x	n	n
O=C(Nc1ccon1)c1cc2c(s1)CCCCCC2	6µM	n	3.2µM	13µM	3.5µM	4.5µM
O=c1oc2ccccc2cc1-c1cn2cc(Cc3ccc(Br)cc3)sc2n1	n	x	x	n	x	x
O=C(Cc1cc(=O)[nH][nH]1)N/N=C/C(Cl)=C/c1ccccc1	24µM	n	n	u	n	n
Cc1c([N+](=O)[O-])c(C/C=N/O)nn1C	n	x	n	x	n	n
Cc1ccc(/C(N)=N/OC(=O)CCc2ccccc2)cc1	15µM	x	n	x	n	u
Oc1ccc(N=Nc2cccc(Cl)c2)cc1C=Nc1ccc(N2CCOCC2)cc1	n	n	n	n	n	n
CC(C)C(=O)Nc1cccc(C(=O)OCC(=O)c2ccc(Cl)cc2Cl)c1	1.2µM	n	n	n	n	n
O=C(O)c1ccc(N/N=C/c2cn(Cc3ccc(F)cc3)c3ccccc23)cc1	8.5µM	x	2µM	x	2.8µM	12µM
Oc1ccccc1-c1cc(-c2ccco2)[nH]n1	9.5µM	n	n	u	n	5.8µM
COC(=O)c1cc(NC(=O)c2ccc(-c3ccccc3)cc2)ccc1Cl	n	n	n	n	n	n
O=C(NCCCN1CCCC1=O)c1cc2c(s1)CCCCC2	17µM	x	n	x	u	u
SMILES	FLuc counter	KinaseGlo FLuc	NPC1 promoter act	SMN2 splice up	Rab9 promoter act	ELG1 genotoxic
Cc1csc(NC(=O)c2ccccc2C(=O)O)n1	n	n	n	n	n	n
COc1ccc(NC(=O)C#Cc2ccccc2)cc1	8.5µM	x	1.4µM	x	u	u
COc1ccc(-c2ccc3oc(-c4ccsc4)c(-c4ccc(Br)nc4)c3c2)cc1	x	x	x	x	x	n
O=C(c1ccccc1Cl)n1nc(-c2ccco2)nc1NCc1cccs1	n	x	x	n	x	x
Cc1onc(-c2ccccc2Cl)c1-c1nc(-c2ccncc2)no1	n	n	n	n	n	n
CCOC(=O)c1c(C)[nH]c(C(=O)OCC(=O)c2c(N)n(C)c(=O)n(C)c2=O)c1C	n	n	n	n	n	n
Nc1nonc1-c1nc2ccccc2n1CC(=O)N/N=C/c1ccc(-c2cccc(C(=O)O)c2)o1	26.9µM	n	n	n	n	n
Cc1cc(N2CCN(c3ccccc3)CC2)nc2ccccc12	15µM	x	n	x	n	n
Cc1ccc(NC(=O)c2cnccn2)nc1	9.5µM	x	n	x	n	n
O=C(CCN1C(=O)[C@@H]2Cc3ccccc3CN2C1=O)NCc1ccc(Cl)cc1	n	x	n	x	n	n
Cc1ccc(NC(=O)c2cnn(-c3ccccc3)c2C)c(C)c1	12µM	x	2.51µM	x	3.16µM	u
CCCn1c(N)c(N(CCOC)C(=O)c2ccc(-c3ccc(Cl)cc3)o2)c(=O)[nH]c1=O	n	x	n	x	n	n
Cc1ccc(Cl)cc1NC(=O)c1cc(-c2ccc3c(c2)OCCO3)on1	1.3µM	x	x	x	x	x
O=C(Nc1nc2n(n1)C(c1ccc(F)cc1)CC(c1ccccc1)N2)c1ccco1 (configuration not stated)	n	x	n	x	n	n
Cc1cccc(/C=N\NC(=O)c2csnn2)c1	8.49µM	u	u	n	n	u
Cc1cc(N2Cc3ccccc3C2)ccc1C=O	6.7µM	x	u	x	0.32µM	5.8µM
Fc1ccc(N2CCN(c3nc4ccccc4c4nc(-c5ccccc5)nn34)CC2)cc1	n	x	x	n	x	x
Nc1cc(-c2ccccc2)nn1S(=O)(=O)c1ccc(Br)cc1	n	n	n	n	n	n
O/N=C1\CCCc2ccccc21	n	x	n	x	n	n
CCCCN1C(=O)/C(=C/C=C2/CC(C)(C)CN2C)SC1=S	9.53µM	n	n	n	u	u
COc1cc2c(cc1OC)C(C)N(C(=O)c1cc(C)on1)CC2 (configuration not stated)	n	x	n	x	n	u
CC(C)Oc1cc(O)c2c(c1)OCC=C2CCC(=O)O	x	n[7.66 µM]	x	n[9.22 µM]	x	x
Cc1ccc(N/N=C2\CS(=O)(=O)N(C)c3ccsc32)cc1	12µM	n	3.5µM	0.89µM	u	n
C/C(=C\c1ccccc1)C(=O)Nc1cc(C)on1	15.1µM	n	n	n	u	u
O=C(Nc1ccnn1C1CCN(C(=O)CCc2ccc(F)cc2)CC1)C1CCOC1 (configuration not stated)	n	x	n	x	n	n
c1c2c(cc3sc(N4CCOCC4)nc13)OCO2	6µM	11µM	2.8µM	11µM	1.1µM	u
O=C(/C=C\Nc1ccc(Br)cc1)c1cccnc1	0.95µM	n	1.8µM	x	1.3µM	21µM
COc1ccc(-n2nc3cc(C)c(NC(=O)c4cccnc4)cc3n2)cc1	1.1µM	n	u	n	u	u
O=C(NNc1nc2ccccc2s1)c1ccccc1F	n	n	n	n	n	n
Cc1cnc(NC(=O)c2ccco2)s1	21µM	n	u	u	u	u
